Cl transport mod: modulators of human KCC2 chloride dependent transport; Q9H2X9; KCC2 cells, thallium flux FluoZin-2 fluorescence; B-score of Tl+ flux slope (higher = more flux/activation; lower = inhibition) at 10 µM; actives 2.2% (n = 190,000);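 active = thallium flux slope and its plate-corrected score both differing from the plate sample mean at a set confidence after two filtering rounds, in either direction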;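 also: slope of fluorescence scaled to starting intensity during 10 to 20 s after thallium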
Arbovirus inh: antivirals against arbovirus infection | actives 0.37% (n = 200,000) | arbovirus infection cell-based antiviral screen | AID 1251 | inhibition, % at 10 µM; in the data active = inhibition above about 30%
ROMK primary: human ROMK K+ channel modulation, primary screen; actives 2% (n = 130,000); Tet-inducible ROMK, thallium flux fluorescence; actives lie on both sides; B-score at 10 µM; P48048;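 active = signal ratio slope over the read window, or its plate-corrected B-score, at least 3 SD from the plate mean, either direction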;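 also: B-score of the F/F0 ratio slope over 7 to 12 s after thallium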
Target sequence (P48048 whole entry, looked up): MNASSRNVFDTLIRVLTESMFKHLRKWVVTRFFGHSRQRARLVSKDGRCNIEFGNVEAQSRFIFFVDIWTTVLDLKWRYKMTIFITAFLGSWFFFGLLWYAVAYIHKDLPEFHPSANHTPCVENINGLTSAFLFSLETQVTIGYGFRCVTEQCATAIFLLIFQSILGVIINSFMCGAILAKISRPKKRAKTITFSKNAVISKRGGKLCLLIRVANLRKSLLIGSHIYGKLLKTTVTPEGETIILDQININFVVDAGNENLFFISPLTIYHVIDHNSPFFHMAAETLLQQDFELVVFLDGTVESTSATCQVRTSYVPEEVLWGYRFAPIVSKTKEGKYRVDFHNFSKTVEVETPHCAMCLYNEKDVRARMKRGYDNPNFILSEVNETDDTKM
HSV replic up: HSV replication enhancement; HSV replication augmentation in cells, fold increase; maximum fold increase; actives 0.005% (n = 220,000); AID 1956; in the data active = maximum fold increase above about 1.5; inconclusive = no clear call, values can overlap the other calls; tested in PC3 cells
Measles CPE: protection of cells from measles virus; actives 1.5% (n = 140,000); Measles virus-infected cells, CPE protection, absorbance; protection (pct of control), % at 4 µM; in the data active = protection mostly above about 24%, no sharp cut-off; inactive = mostly below about 26%
KCC2 secondary: KCC2 (human) modulation, secondary assay | shares compounds with Cl transport mod | actives 15% (n = 3,700) | AID 1713 | HEK293-KCC2, thallium flux, FluoZin2 fluorescence; stronger effect = higher value | normalised thallium flux (F/F0 slope) at 10 µM;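 active = thallium flux slope above the same plate's solvent-only control mean plus 3 SD; inconclusive = the two replicate wells disagree; inactive = no significant difference from solvent-only control wells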
KCC2 bumet counter: thallium flux persisting under bumetanide in KCC2 cells, counter-screen secondary assay; shares compounds with Cl transport mod; HEK293-KCC2 + bumetanide/ouabain, thallium flux FluoZin2; stronger effect = higher value; normalized thallium flux at 10 µM; actives 49% (n = 3,700); AID 1714;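 active = thallium entry rate above the same plate's blocked-transporter control wells by more than 3 SD; inconclusive = the two repeat wells disagree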;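 also: raw slope of fluorescence over initial fluorescence between 10 and 20 s after thallium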
KCC2 secondary2: KCC2 (human) modulation, second secondary assay | shares compounds with Cl transport mod | HEK293-KCC2, thallium flux FluoZin2 fluorescence; actives lie on both sides; F/F0 rise rate, 10–20 s post-thallium | normalized thallium flux at 10 µM | actives 23% (n = 3,700) | AID 1715;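 active = thallium flux slope more than 3 SD above or below the plate's solvent-only control mean, mostly below; inconclusive = the two repeat wells disagreed; inactive = no significant shift from solvent-only controls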;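 also: raw slope with 0.1% DMSO as baseline and bumetanide as block control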
HEK293 Tl flux: counter-screen for KCC2 modulators: effect in parental HEK293 cells | shares compounds with Cl transport mod | thallium flux FluoZin2, ouabain; baseline-ratio fluorescence slope, 10–20 s after thallium | thallium flux rate (normalised fluorescence) at 10 µM | actives 46% (n = 3,700) | AID 1716;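 active = thallium flux rate significantly above the same plate's solvent-only control wells, beyond their mean plus 3 SD; inconclusive = the two replicate wells gave conflicting results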
KCC2 ouabain: modulates human KCC2 on retest with ouabain; raw Tl+ flux slope (below DMSO = inhibition, above = activation) at 10 µM; shares compounds with Cl transport mod; actives 48% (n = 3,700); HEK293-KCC2, thallium flux FluoZin2 fluorescence; bidirectional: low = inhibitor, high = activator;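 active = thallium flux slope beyond 3 SD from same-plate DMSO control mean in most replicates, usually higher, sometimes lower; inconclusive = repeat tests gave conflicting results; inactive = no significant difference from controls in most replicates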;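 also: slope of initial-normalized fluorescence between seconds 10 and 20 after thallium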
HEK293 Tl flux2: parental HEK flux effect, counter-screen 2; shares compounds with Cl transport mod; HEK293 parental, thallium flux FluoZin-2 fluorescence slope; thallium flux slope at 10 µM; actives 33% (n = 3,700); AID 1718;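 active = thallium flux slope above the same plate's solvent-control mean plus 3 SD in both duplicate wells; inconclusive = duplicate wells that disagreed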;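 also: run without ouabain in cells lacking the KCC2 cotransporter; slope of fluorescence scaled to its starting value between 10 and 20 s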
Numbers without * were called inactive; i = inactive; u = inconclusive; x = no result given. In the library only some 4% were active in any assay of this set; here they are far more common.

SMILES | Cl transport mod | Arbovirus inh | ROMK primary | HSV replic up | Measles CPE | KCC2 secondary | KCC2 bumet counter | KCC2 secondary2 | HEK293 Tl flux | KCC2 ouabain | HEK293 Tl flux2
CCn1c(SCC(=O)Nc2ccc(Cl)cc2)nc2nc3c(cc2c1=O)CCCC3 | 4.81* | 14.4 | x | i | 22.1 | u | 0.0154* | 0.0326 | 0.0126* | u | 0.0135*
O=C1CC(N2CCc3ccccc32)C(=O)N1c1ccc(F)cc1 (stereo unspecified) | -0.108 | -11.7 | 0.962 | i | x | x | x | x | x | x | x
O=C(NC(=S)Nc1ccc2c(c1)OCCO2)c1ccc(F)cc1Cl | 16.1* | -1.0 | -0.0807 | i | 18.2 | 0.00988 | 0.0224* | 0.0328 | 0.0118* | u | 0.0112
N#Cc1nc(-c2ccccc2Cl)oc1NCC1CCCO1 (stereo unspecified) | -0.827 | -2.2 | x | i | 12.9 | x | x | x | x | x | x
O=C1c2c([N+](=O)[O-])cc([N+](=O)[O-])cc2S(=O)N1Cc1ccccc1 (stereo unspecified) | -0.37 | 3.3 | 0.0282 | i | x | x | x | x | x | x | x
COc1ccc(N=Cc2c(O)ccc3ccccc23)cc1 | -0.000258 | -18.4 | -2.84 | i | x | x | x | x | x | x | x
Cc1ccc(NC(=O)C(C)NC(=O)OCc2ccccc2)cc1C (stereo unspecified) | 0.204 | x | x | i | x | x | x | x | x | x | x
N=c1c2c(-c3ccccc3)c(-c3ccccc3)oc2ncn1CCN1CCOCC1 | -0.296 | -28.1 | -1.55 | i | 6.5 | x | x | x | x | x | x
Cc1c(O)ccc(/C(Cc2ccc3ccccc3n2)=N\O)c1O | -4.88* | 6.2 | x | i | 3.8 | 0.00797 | 0.00392 | 0.0287 | 0.00636 | 0.0145* | 0.00952
Cc1ccc(OCCn2cnc(Cl)c2Cl)cc1 | -1.1 | -6.3 | -1.11 | i | x | x | x | x | x | x | x
COc1cc(NC(=S)NC(=O)c2cccs2)ccc1NC(=O)C(C)C | 5.13* | 1.8 | 0.0689 | i | x | 0.00987 | 0.0244* | 0.0305 | 0.0103* | u | 0.0106*
Cc1cc(CC(C)C)n(-c2nc3ccccc3c(=O)n2OCC(=O)N(C)C)n1 | 10* | -16.4 | 1.02 | i | 10.8 | 0.0074 | 0.0255* | 0.0359 | 0.0239* | 0.0318* | 0.0173*
O=C1NCC(COCc2ccco2)O1 (stereo unspecified) | -4.83* | 11.2 | -0.278 | i | 17.4 | 0.0174 | 0.00489 | 0.0273 | u | 0.0167 | 0.0116
CCCOc1ccc(C(=O)NNC(=S)NC(=O)c2ccco2)cc1 | 97.1* | x | x | i | x | 0.00702 | 0.00477 | 0.0839* | 0.0863* | u | 0.0842*
Cn1nnnc1N=N/C(=N/Nc1ccccc1)c1ccccc1 | 59.7* | x | x | i | x | 0.0264* | 0.094* | 0.0572* | 0.0444* | 0.0519* | 0.0448*
O=c1c2c3nc4ccccc4nc3n(Cc3ccccc3)c2ncn1Cc1ccco1 | -0.402 | 5.0 | x | i | 1.4 | x | x | x | x | x | x
COC(=O)C1=C(C(=O)OC)[N+]2=C3N(C(=O)NC2(C)C)[C@H](CO)C[C@@]32c3ccccc3N(Cc3ccccc3)[C@@H]12 | x | x | x | i | x | x | x | x | x | x | x
COc1ccc(/C=N/n2c(-c3cc(C)[nH]n3)n[nH]c2=S)cc1 | 0.129 | x | x | i | x | x | x | x | x | x | x
CC(NC(=O)CCc1nnc(-c2ccc(-c3ccccc3)cc2)o1)c1nccs1 (stereo unspecified) | -4.11* | -1.6 | 0.8 | i | x | 0.0152 | 0.00462 | 0.0241* | 0.00707 | 0.0145 | 0.00984
O=C([C@@H]1CC=C[C@@H]2CCN(C3CCCCC3)C(=O)[C@@H]21)N1CCN(c2ccccc2)CC1 | x | x | x | i | x | x | x | x | x | x | x
Cc1cc2nc(=O)c(/C=C3\C=Nc4ccccc43)c(N)n2o1 | -0.0249 | x | -1.67 | i | x | x | x | x | x | x | x
CC(C)Cn1nnc2c(=O)oc3ccccc3c21 | x | 7.5 | x | x | 2.1 | 0.00878 | 0.0049 | 0.0268* | 0.00524* | 0.012* | 0.0084*
O=C(NC(=S)Nc1ccc2c(c1)OCO2)c1ccc(Cl)cc1 | 8.16* | -10.1 | 0.308 | i | 5.9 | 0.00934 | 0.0118* | 0.0393 | u | 0.0259* | 0.0117
S=c1[nH]nc(-c2ccccn2)n1/N=C/c1ccc(Cl)c(Cl)c1 | 40.9* | x | x | i | x | 0.00562 | 0.109* | 0.0544* | 0.0408* | 0.0665* | 0.0306*
Cc1ccc(/C=c2\s/c(=C(/C#N)C(=O)N3CCCC3)n(Cc3ccco3)c2=O)s1 | 8.2* | -13.1 | x | i | 5.6 | 0.0183 | 0.00477 | 0.0245* | 0.00702 | 0.0141 | 0.00991
SMILES | Cl transport mod | Arbovirus inh | ROMK primary | HSV replic up | Measles CPE | KCC2 secondary | KCC2 bumet counter | KCC2 secondary2 | HEK293 Tl flux | KCC2 ouabain | HEK293 Tl flux2
CC(=O)c1nc2ccccc2n1S(=O)(=O)c1ccc(C)cc1 | 5.6* | 2.7 | -0.447 | i | 9.0 | 0.0113 | u | 0.0291 | 0.0076 | 0.0181 | 0.00998
Cc1[nH]c2ccccc2c1/C=C/c1nc2ccccc2c(=O)n1-c1cccc([N+](=O)[O-])c1 | 0.273 | -2.5 | x | x | 12.5 | x | x | x | x | x | x
COCCNC(=O)C(OC(=O)C1=Cc2ccccc2OC1)C(C)C (stereo unspecified) | -0.785 | -1.2 | 0.335 | i | x | x | x | x | x | x | x
COC(=O)c1ccc(CSc2ncnc3sc(C)c(C)c23)o1 | 50.7* | -2.2 | -1.31 | i | 9.4 | 0.0113* | 0.1* | 0.0698* | 0.0645* | 0.0843* | 0.0498*
CCN(CC)c1ccc2cc(C(=O)Nc3ccccn3)c(=O)oc2c1 | i | -7.1 | x | u | 13.4 | 0.00312* | u | 0.0156* | 0.00366* | 0.00541* | 0.00648*
COc1ccc(S(=O)(=O)N2CC(O)C[C@H]2C(=O)OCC(=O)N2CCCCCC2)cc1 (stereo partly specified) | -0.0984 | 4.4 | 0.572 | i | x | x | x | x | x | x | x
COC(=O)c1c(NC(=S)Nc2cc(OC)c(Cl)cc2OC)sc2c1CCCCC2 | 6.86* | -2.8 | 0.309 | i | 4.5 | 0.0152* | 0.0253* | 0.0339 | 0.0111* | 0.0238 | u
CCc1ccc(-c2cn(C3CCCCC3)c(=S)[nH]2)cc1 | 6.02* | 3.6 | 0.83 | i | x | 0.0187 | 0.05* | 0.0299 | 0.0123* | 0.023* | u
CC(=O)c1c(C)[nH]c(C(=O)CSc2nnc(-c3ccccc3)n2Cc2ccc3c(c2)OCO3)c1C | x | -1.9 | x | i | 2.8 | x | x | x | x | x | x
COc1cccc(CNC(=O)CCC2CCCN(C(=O)C3=CC(=O)CC(C)(C)O3)C2)c1 (stereo unspecified) | -0.335 | -0.3 | -0.845 | i | x | x | x | x | x | x | x
